Test results published in PubChem BioAssay (NCI).
This is part of a sample that, as a whole, favours compounds with a hit. Of some 83,000 tested, about 20% had one in any assay.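 Results are percent growth after 48 hours of single-concentration exposure. 100 means growth as in untreated cells, lower positive values show inhibition; negative values down to -100 show cell death.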 A number with no mark means an inactive call. Active and inactive are the calls of the source.

The compounds below were run on SW-620 colon (assay: NCI-60 one-dose screen, 48 h (100 = growth as untreated, 0 = no growth, -100 = all killed)). Details: 10 µM unless noted.
Protocol: Growth inhibition of the SW-620 human tumor cell line is measured as a screen for anti-cancer activity. Cells are grown in 96 well plates and exposed to the test compound for 48 hours. Compounds are tested at a single concentration, which is 10^-5 M for most compounds. The reported endpoint is percent growth (GI% or GIPRCNT), where numbers from 0 - 100% represent growth inhibition, and numbers from -100% - 0 represent cell death. For example, a value of 40 represents 60% growth inhibition. A value of 0 means no net growth occurred over the course of the experiment. A value of -40 indicates 40% of cells at the beginning of the experiment died by the end of the experiment. A value of -100 means all cells are dead at the end of the experiment.
NCI-60 Human Tumor Cell Lines Screen was performed using the standard one-dose NCI protocol, which is described in more detail at https://dtp.cancer.gov/discovery_development/nci-60/default.htm.
Compounds with GIPRCNT values below 10 were considered active. Activity score was based on GIPRCNT using the following formula: […]
Score is 0 for GIPRCNT values of 100 or above, 50 for GIPRCNT values of 0, and 100 for GIPRCNT values of -100.

Compound	growth
O=C(CSc1nc2ccccc2c(=O)n1-c1ccc(Cl)cc1)N/N=C/c1ccc(Oc2ccc(Cl)cc2)cc1	2.62% (active)
Cc1ccc2c(n1)C(=O)C(Cl)=C(Nc1ccc(C(C)C)cc1)C2=O	-22.8% (active)
Fc1ccc2nc(-c3cnn4cccnc34)sc2c1	93.7%
COc1ccc2[nH]cc(/C=N/Nc3ccnc4cc(Cl)ccc34)c2c1	-71.8% (active)
CN1CCN(c2ccc(Nc3nc(NCCNC(=O)c4ccccc4)c4sccc4n3)cc2)CC1	49.1%
C/C(=N\NC(=O)/C=C/CC(=O)O)c1nnn(-c2ccc([N+](=O)[O-])cc2)c1C	100%
Cc1ccc2c(n1)C(=O)C(Cl)=C(Nc1ccc(C(=O)OC(C)(C)C)cc1)C2=O	-42% [9.25 µM] (active)
C#C[C@]1(O)CC[C@H]2[C@@H]3CC=C4c5sc(NCc6ccccc6)nc5CC[C@]4(C)[C@H]3CC[C@@]21C	52.7%
CCOC(=O)c1ccc(NC2=C(Cl)C(=O)c3nc(C)ccc3C2=O)cc1	-19.6% (active)
CCN(CC)CCOc1ccc(C(=C(C)Cc2ccc(OC)cc2)c2ccc(OCCN(CC)CC)cc2)cc1	-6.4% (active)
CCN(CC)c1ccc(/C=N/NC(=O)c2ccc(S(N)(=O)=O)cc2)c(O)c1	35%
Cc1ccc(S(=O)(=O)NCCCNc2nc(Nc3ccc(N4CCN(C)CC4)cc3)nc3ccsc23)cc1	20.5%
COc1cc(-c2nc(-c3ccccc3)[nH]c2-c2ccnc(NCCCNS(=O)(=O)c3cccc(F)c3)n2)ccc1F	106%
CCc1cc2c(cc1Cl)nc1c(=O)[nH]c(=O)nc-1n2CCOCC(C)(C)C	89.5%
O=C(NNc1nc2cc(F)cc(F)c2n2cccc12)c1cccnn1	22.1%
CCCCCCOC(=O)c1cc(-c2ccc(F)cc2)nc2ccccc12	93.5%
CN(C)CCNc1ccc2ncc(C#Cc3cncc(C(=O)Nc4ccc(CN5CCN(C)CC5)c(C(F)(F)F)c4)c3)n2n1	-6.29% (active)
CC(Nc1ncnc2ccc(-c3cnc(N)nc3)cc12)c1ccccc1 (stereo not given)	67.4%
OCC(Nc1ncnc2ccc(-c3cnc4cnccn34)cc12)c1ccccc1 (stereo not given)	105%
O=C1[C@H]2Cc3c([nH]c4ccccc34)[C@H](c3ccc(Br)cc3)N2C(=O)CN1C1CCN(CC2CCCCC2)CC1	79.7%

Compound	growth
CCC(=C(c1ccc(OCCN2CCCCCC2)cc1)c1ccc(OCCN2CCCCCC2)cc1)c1ccc(Cl)cc1	-49.2% (active)
NS(=O)(=O)c1nnc(/N=C/c2c(O)[nH]c3ccccc23)s1	106%
O=C1Nc2ccc(F)cc2/C1=C\C(=O)c1ccc(NS(=O)(=O)c2ccccc2)cc1	43.1%
CC1=C(C)C(=O)C(Nc2ccc(C)c(C)c2)=C(Br)C1=O	103%
Clc1ccc2[nH]cc(-c3nn4cc(-c5ccncc5)nc4s3)c2c1	50.7%
Cc1[nH]c(C(=O)Nc2ccccc2OCc2cccc(C(=O)NC3CCNC3)c2)c(Cl)c1Cl (stereo not given)	-66.3% (active)
N#Cc1nc(-c2ccccc2)oc1N1CCC(C2(C(F)(F)F)N=N2)CC1	98.8%
CC(Nc1ncnc2ccc(-c3cnc4cnccn34)cc12)c1ccccc1 (stereo not given)	85.7%
Cc1ccc(Nc2nc(SC(C)C)nc(-c3ccccc3)c2C#N)cc1	89.2%
O=C1CSC(c2cn(-c3ccccc3)nc2-c2ccc(Cl)cc2)N1c1ccccc1 (stereo not given)	120%
CC(=C(c1ccc(OCCN(C)C)cc1)c1ccc(OCCN(C)C)cc1)c1ccc(Cl)cc1	-71.5% (active)
CNC(=O)c1cc(-n2ccc3cc(NC(=O)Nc4ccc(N5CCN(C)CC5)c(C(F)(F)F)c4)ccc32)ccn1	21.5%
CCN(CC)S(=O)(=O)c1ccc(-c2nc(C(Cl)Cl)nc3cc(-c4ccc(F)cc4)nn23)cc1	23.5%
Nc1cc(C(=O)N/N=C\c2ccc(OC(F)F)c(OC3CCCC3)c2)nn1CC(O)c1ccccc1 (stereo not given)	103%
CCCC/C(=C\c1ccc(O)c(O)c1)C(=O)NC(Cc1ccccc1)C(=O)C(=O)NCCc1ccc(OC)cc1 (stereo not given)	101%
Cn1ncc2c(C(=O)c3ccc(F)cc3)nc(C(C)(C)C)nc21	95.9%
O=C(N/N=C\c1ccc([N+](=O)[O-])cc1)c1ccc2nc(-c3ccc(Br)cc3)[nH]c2c1	5.34% (active)
CCOC(=O)c1cccnc1Nc1ccc(NC(=O)Nc2ccc(Cl)c(C(F)(F)F)c2)cc1	37.1%
Cc1csc(/N=C(N)/N=C(\N)c2cccc(Br)c2)n1	84.4%
NS(=O)(=O)c1ccc(Nc2nc(Nc3ccccc3)nc(N3N=C(c4ccc(Cl)cc4)CC3c3ccc(Cl)cc3)n2)cc1 (stereo not given)	54.4%
